Reference: PubChem BioAssay AID1159580 (chemical genetic matrix, 2015)
Among all 5,500 compounds or so, about 2,000 (36%) were called active. About 18% were inconclusive and are not listed. No stated cut-off is given here; in the data, active means normalized growth mostly below about 0.91 (no sharp cut-off); inconclusive means no clear call, values can overlap the other calls; inactive means mostly above about 0.92. Some of the results follow.

Test: chemical genetic growth profiling, strain panel (AID 1159580);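 further: tested at 20 µM; growth read once vehicle control cultures reached saturation at 30 °C; 1 = growth at the plate median or of vehicle wells; lower values mean less growth of the strain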
Conditions: S. cerevisiae deletion strains, growth OD
[1] = locus YAR019C, strain CDC15, hits give low values
[2] = locus YBL105C, strain PKC1, hits give low values
[3] = locus YBR135W, strain CKS1, hits give low values
[4] = locus YBR136W, strain MEC1, hits give low values
[5] = locus YBR160W, strain CDC28, hits give low values
[6] = locus YDL017W, strain CDC7, hits give low values
[7] = locus YDL028C, strain MPS1, hits give low values
[8] = locus YDL101C, strain DUN1, hits give low values
[9] = locus YDL108W, strain KIN28, hits give low values
[10] = locus YDL132W, strain cdc53, hits give low values
[11] = locus YDL214C, strain PRR2, hits give low values
[12] = locus YDR052C, strain DBF4, hits give low values
[13] = locus YDR054C, strain cdc34, hits give low values
[14] = locus YDR226W, strain ADK1, hits give low values
[15] = locus YDR477W, strain SNF1, hits give low values
[16] = locus YER123W, strain YCK3, hits give low values
[17] = locus YER133W, strain GLC7, hits give low values
[18] = locus YFL009W, strain cdc4, hits give low values
[19] = locus YFL029C, strain CAK1, hits give low values
[20] = locus YFR003C, strain YPI1, hits give low values
[21] = locus YFR019W, strain FAB1, hits give low values
[22] = locus YFR028C, strain CDC14, hits give low values
[23] = locus YGR040W, strain KSS1, hits give low values
[24] = locus YGR052W, strain FMP48, hits give low values
[25] = locus YGR092W, strain DBF2, hits give low values
[26] = locus YHR030C, strain SLT2, hits give low values
[27] = locus YHR079C, strain IRE1, hits give low values
[28] = locus YHR082C, strain KSP1, hits give low values
[29] = locus YHR205W, strain SCH9, hits give low values
[30] = locus YIL147C, strain SLN1, hits give low values
[31] = locus YJL095W, strain BCK1, hits give low values
[32] = locus YJL128C, strain PBS2, hits give low values
[33] = locus YJL157C, strain FAR1, hits give low values
[34] = locus YJR016C, strain ILV3, hits give low values
[35] = locus YJR066W, strain TOR1 (second series), hits give low values
[36] = locus YJR066W, strain TOR1, hits give low values
[37] = locus YKL048C, strain ELM1, hits give low values
[38] = locus YKL067W, strain YNK1, hits give low values
[39] = locus YKL101W, strain HSL1, hits give low values
[40] = locus YKL193C, strain SDS22, hits give low values
[41] = locus YKL203C, strain TOR2, hits give low values
[42] = locus YLR113W, strain HOG1, hits give low values
[43] = locus YLR133W, strain CKI1, hits give low values
[44] = locus YLR403W, strain SFP1, hits give low values
[45] = locus YML070W, strain DAK1, hits give low values
[46] = locus YMR001C, strain CDC5, hits give low values
[47] = locus YMR205C, strain PFK2 (second series), hits give low values
[48] = locus YMR277W, strain FCP1, hits give low values
[49] = locus YNL006W, strain LST8, hits give low values
[50] = locus YNL020C, strain ARK1, hits give low values
[51] = locus YNL161W, strain CBK1, hits give low values
[52] = locus YNL183C, strain NPR1, hits give low values
[53] = locus YNL207W, strain RIO2, hits give low values
[54] = locus YNL222W, strain SSU72, hits give low values
[55] = locus YNL307C, strain MCK1 (second series), hits give low values
[56] = locus YOL078W, strain AVO1, hits give low values
[57] = locus YOL136C, strain PFK27, hits give low values
[58] = locus YOR061W, strain CKA2, hits give low values
[59] = locus YOR119C, strain RIO1, hits give low values
[60] = locus YOR231W, strain MKK1, hits give low values
[61] = locus YOR329C, strain SCD5, hits give low values
[62] = locus YPL031C, strain PHO85, hits give low values
[63] = locus YPL153C, strain RAD53, hits give low values
[64] = locus YPL204W, strain HRR25, hits give low values
[65] = locus YPL209C, strain IPL1, hits give low values
[66] = locus YPL256C, strain CLN2, hits give low values
[67] = locus YPR025C, strain CCL1, hits give low values
[68] = locus YPR106W, strain ISR1, hits give low values
[69] = locus YPR111W, strain DBF20, hits give low values
[70] = strain NNK1, hits give low values
[71] = strain TSCII, hits give low values

Measured: normalized growth

S=C(Nc1ccc(Cl)cc1)Nc1ccc(Cl)cc1
active: [12] 0.894 | [26] 0.662 | [42] 0.717 | [66] 0.819
inactive: [1] 0.912 | [2] 0.915 | [3] 0.938 | [4] 0.928 | [5] 0.926 | [6] 0.921 | [7] 0.935 | [8] 0.96 | [9] 0.933 | [10] 0.927 | [11] 0.855 | [13] 0.912 | [14] 0.95 | [15] 0.861 | [16] 0.791 | [17] 0.828 | [18] 0.925 | [19] 0.92 | [20] 0.922 | [21] 0.864 | [22] 0.915 | [23] 0.847 | [24] 0.811 | [25] 0.703 | [27] 0.807 | [28] 0.902 | [29] 0.881 | [30] 0.926 | [31] 0.814 | [32] 0.903 | [33] 0.827 | [34] 0.922 | [35] 0.83 | [36] 0.772 | [37] 0.944 | [38] 0.853 | [39] 0.888 | [40] 0.926 | [41] 0.871 | [43] 0.839 | [44] 0.835 | [45] 0.825 | [46] 0.922 | [47] 0.871 | [48] 0.918 | [49] 0.937 | [50] 0.837 | [51] 0.918 | [52] 0.779 | [53] 0.893 | [54] 0.936 | [55] 0.783 | [56] 0.921 | [57] 0.848 | [58] 0.808 | [59] 0.878 | [60] 0.836 | [61] 0.923 | [62] 0.82 | [63] 0.845 | [64] 0.778 | [65] 0.923 | [67] 0.932 | [68] 0.931 | [69] 0.931 | [70] 0.932 | [71] 0.906

CC(C)(C)c1ccc(C(=O)NNC(=S)Nc2ccc(Cl)cc2)cc1
inactive: [1] 0.958 | [2] 0.978 | [3] 0.972 | [4] 0.974 | [5] 0.965 | [6] 0.983 | [7] 0.936 | [8] 0.978 | [9] 0.96 | [10] 0.971 | [11] 0.932 | [12] 0.986 | [13] 0.968 | [14] 0.954 | [15] 0.931 | [16] 0.895 | [17] 0.949 | [18] 0.937 | [19] 0.96 | [20] 0.98 | [21] 0.98 | [22] 0.957 | [23] 0.939 | [24] 0.974 | [25] 0.862 | [27] 0.916 | [28] 0.984 | [29] 0.904 | [30] 0.973 | [31] 0.898 | [32] 0.93 | [33] 0.953 | [34] 0.986 | [35] 0.845 | [36] 0.903 | [37] 0.996 | [38] 0.909 | [39] 0.91 | [40] 0.97 | [41] 1.01 | [42] 0.878 | [43] 0.938 | [44] 0.96 | [45] 0.921 | [46] 0.953 | [47] 0.933 | [48] 0.949 | [49] 0.981 | [50] 0.933 | [51] 0.986 | [52] 0.962 | [53] 0.971 | [54] 0.976 | [55] 0.896 | [56] 0.97 | [57] 0.919 | [58] 0.969 | [59] 0.964 | [60] 0.916 | [61] 0.983 | [62] 0.927 | [63] 0.873 | [64] 0.907 | [65] 0.968 | [67] 0.979 | [68] 0.984 | [69] 0.927 | [70] 0.997 | [71] 0.974
active: [26] 0.731 | [66] 0.839

O=C(NNC(=S)Nc1ccc(Cl)cc1)c1ncc(C(F)(F)F)cc1Cl
inactive: [1] 0.968 | [2] 0.99 | [3] 0.992 | [4] 0.985 | [5] 0.994 | [6] 0.989 | [7] 0.988 | [8] 0.985 | [9] 0.986 | [10] 0.966 | [11] 0.956 | [12] 0.991 | [13] 0.961 | [14] 0.982 | [15] 0.935 | [16] 0.863 | [17] 0.94 | [18] 0.975 | [19] 0.973 | [20] 0.991 | [21] 1 | [22] 0.984 | [23] 0.929 | [24] 0.942 | [25] 0.755 | [26] 0.901 | [27] 0.768 | [28] 1.08 | [29] 0.981 | [30] 0.972 | [31] 0.791 | [32] 0.971 | [33] 0.912 | [34] 0.974 | [35] 0.885 | [36] 1.01 | [37] 0.986 | [38] 0.95 | [39] 0.926 | [40] 0.984 | [41] 1.01 | [42] 0.886 | [43] 0.932 | [44] 0.91 | [45] 0.93 | [46] 0.986 | [47] 0.956 | [48] 0.966 | [49] 0.991 | [50] 0.929 | [51] 0.981 | [52] 0.854 | [53] 0.973 | [54] 0.979 | [55] 0.912 | [56] 0.972 | [57] 0.939 | [58] 0.925 | [59] 0.962 | [60] 0.843 | [61] 0.99 | [62] 0.901 | [63] 0.882 | [64] 0.86 | [65] 0.992 | [66] 0.875 | [67] 0.98 | [68] 0.987 | [69] 0.987 | [70] 0.995 | [71] 0.968
